Drawing on PubChem BioAssay (NCI), this text covers growth for 40 molecules.

This is part of a sample that, as a whole, favours compounds with a hit. Of some 83,000 tested, about 20% had one in any assay.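 96-well plates, one dose, 48 hours. Percent growth reported; active if below 10.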 Activity calls are given as the source filed them.

For the assay, the system named is HL-60(TB) leukemia. Put plainly: NCI-60 one-dose screen, 48 h (100 = growth as untreated, 0 = no growth, -100 = all killed). Particulars: 10 µM unless noted.
For `CCn1c(-c2nonc2N)nc2c(C#CC(C)(C)O)ncc(OC[C@H]3CCCNC3)c21`, the growth is 41% (inactive). For the molecule `O=C(O)C#Cc1ccc(Cl)cc1`, the growth is 94.1% (inactive). The same measure for `C#CC#CC#CC#CC#CC#CC#CC#CC[C@H]1OC[C@H](COC(=O)O[C@@H](C(=O)O[C@H]2C[C@@]3(O)[C@@H](OC(=O)c4ccccc4)[C@@H]4[C@]5(OC(C)=O)CO[C@@H]5C[C@H](O)[C@@]4(C)C(=O)[C@H](OC(C)=O)C(=C2C)C3(C)C)[C@@H](NC(=O)c2ccccc2)c2ccccc2)O1`: 11.3% (inactive); for `CCCc1nn(C)c2c(=O)[nH]c(-c3cc(S(=O)(=O)N4CCN(C)CC4)ccc3OCC)nc12`: 114% (inactive).

With `COc1cc2c(cc1OC)C(=O)C(CC1CCN(C(=O)Nc3ccc(C)cc3)CC1)C2` (stereo not given), the growth was 125% (inactive). Turning to `N#Cc1cc(-c2cc3ccccc3o2)oc1N`, the growth is -49.3% (active).

With `COc1cc(-c2nc3ccccc3s2)ccc1OCc1nc2n(n1)S(=O)(=O)c1ccccc1N2c1ccccc1`, the growth is 16.2% (inactive). The value for `COc1cc2nc3c(=O)n(CCN(C)C)cnn3c(=O)c2cc1OC` was 106% (inactive); that for `Cn1cc(-c2ccc3cc(-c4ccc(CC(=O)Nc5cc(C(C)(C)C)nn5C)cc4)cnc3c2)cn1` was 25.2% (inactive). Take `COc1ccc(-c2cn3c(ccc4ccccc43)n2)cc1`: the growth was 109% (inactive). With `CCOC(=O)/C(=C/CC/C(C)=C/CC/C(C)=C/CCc1ccoc1)CC(=O)N1CCCCC1`, the growth is -35.2% (active). The value for `O=C(NCCNC(=O)Oc1cccc2ccccc12)Oc1cccc2ccccc12` was 79.7% (inactive); that for `COc1cccc2c1C(=O)c1c(O)c3c(c(O)c1C2=O)C[C@@](O)(C(=O)COC(=O)c1cccnc1)C[C@@H]3OC1CC(N)C(O)C(C)O1` (stereo not given in full) was -27% (active).

Take `Cc1cc2nc3[nH]c4ccccc4c3nc2cc1C`: the growth is 55.2% (inactive). The value for `COc1nc(/C=C\Nc2ccc3c(c2)OCCOCCOCCOCCO3)nc(OC)n1` was 65.4% (inactive); that for `O=C1C(Cl)=C(Cl)C(=O)c2c1nc1n2CCCC1` was 74.8% (inactive). On to `Cc1cccc(/C=C2\N=C(c3ccccc3)N(c3ccc(S(N)(=O)=O)cc3)C2=O)c1`, for which the growth is 92.7% (inactive). The value for `N#Cc1c(N)nc2c(c1N)C(c1ccc(Cl)cc1)C1=C(CCCC1=O)N2c1sc2c(c1C#N)CCCC2` (stereo not given) was 89.2% (inactive); that for `CCOC(=O)C1=C(C(=O)c2ccc(Br)cc2)C(c2ccc(Br)cc2)NC(=S)N1` (stereo not given) was 117% (inactive). The same measure for `CC1/C=C/C=C/C=C/C=C/C=C/C=C/C=C/C(O[C@@H]2O[C@H](C)[C@H](O)[C@@H](O)[C@@H]2N)CC(O)C(C(=O)O)C(O)CC(=O)CC(O)CC(O)CC(O)CC(=O)CCCC(=O)CC(=O)OC1C(C)CC(C)C(O)CC(=O)c1ccc(N)cc1` (stereo not given in full): -60.3% (active). The value for `O=C1C2CC3C(CC2C(=O)[N]1[Sn]([c]1ccccc1)([c]1ccccc1)[c]1ccccc1)C1(Cl)C(Cl)=C(Cl)C3(Cl)C1(Cl)Cl` (stereo not given) was -58% (active); that for `O=C(NCc1ccco1)Nc1cccc2c(NC(=O)NCc3ccco3)cccc12` was 66.5% [100 µM] (inactive). For the molecule `Cc1cc(C(C)(C)C)cc(C)c1Br`, the growth is 108% (inactive). In the case of `FC(F)(F)c1ccc2nc(-c3nc(-c4ccccc4)n4ccccc34)[nH]c2c1`, the growth was 108% (inactive). `CC(C)[C@@H]1NC(=O)[C@]2(C)CSC(=N2)c2ccnc(c2)CNC(=O)C[C@@H](/C=C/CCS)OC1=O`: the growth was 9.07% (active). The value for `C=CCOC(=O)C1=C(C)NC(=O)NC1c1c(Cl)n(C)c2ccccc12` (stereo not given) was 109% (inactive).

`CC(=O)c1cc(Nc2cc(C)nc(N)n2)cc(C(C)=O)c1`: the growth is 96.1% (inactive).

In the case of `C=C(CNCCc1ccc(O)cc1)[C@@H]1CC[C@]2(CO)CC[C@]3(C)[C@H](CC[C@@H]4[C@@]5(C)CCC(NCCc6ccc(O)cc6)C(C)(C)[C@@H]5CC[C@]43C)[C@@H]12` (stereo not given in full), the growth was -65.2% (active). The same measure for `COc1ccc2nc(-c3ccc(OC)c(OC)c3)cc(-c3nnc(SCC(=O)Nc4ccc(/C(C)=N\O)cc4)n3-c3ccccc3)c2c1`: 26.3% (inactive).

Turning to `NC1=Nc2cc(OCCCCN3Cc4ccccc4C3)c(OCC3CC3)cc2C12CCCC2`, the growth is 20.2% (inactive).

For `COc1cc2oc(-c3cccc(C(=O)Nc4ccc(C#N)cc4)c3)cc(=O)c2c(O)c1OC`, the growth is 136% (inactive). The value for `CN1CCN(CCOc2ccc(-c3cnc4c(-c5cccc(F)c5)cnn4c3)cc2)CC1` was 10.7% (inactive); that for `O=C(c1ccccc1)C(CCc1ccccn1)CCc1ccccn1` was 107% (inactive); that for `S=c1nn[nH]n1C1CCCCC1` was 79.8% (inactive). Consider `CCN(CC)c1ccc(/C=C/C(=O)c2cccc(NS(C)(=O)=O)c2)cc1`, for which the growth is 9.82% (active). The value for `COc1ccc(N=C2CSc3nnc(-c4cc(F)c(Cl)cc4Cl)n3N2)cc1` was -48% (active); that for `Cc1cc(N=C2C=CC(=[N+](C)C)C=C2)c(N)cc1N` was 122% (inactive); that for `Oc1ccc(/C=N/NC(=S)Nc2ccccc2)nc1` was -8.79% (active). Regarding `c1ccc(CCc2ccccc2-c2cc(-c3ccccc3)on2)cc1`, the growth is 76.2% (inactive).

As for `Cc1ccc(-c2nc3nc(-c4ccc(F)cc4)nc(N4CCCNCC4)c3o2)cc1`, the growth was -70.3% (active).
